The list is not random: actives were taken first. Their share in the collection is about 1.9%.
PINK1 expr mod = changes PINK1 expression; 410,000 tested, 0.2% active; PINK1 immunofluorescence, high-content cytometry, 24 h; Potency, µM (highest dose often 76.6 µM), inactives show at the highest dose activation (PINK1 increase), most hits filed as activators; active = well fitted activation curve with a large enough effect; inconclusive = small, poorly fitted or top-dose-only effect; cell line not stated here; also: potency is read from the fitted curve at half-maximal effect; % of control where 0% means no effect; nearly all actives have a fitted effect of over 65% in size
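Stable cell line treated 24 h with compounds at 5 concentrations (CCCP controls), then fixed and immunostained for PINK1 plus nuclear and cell stains; PINK1 immunofluorescence quantified by laser-scanning microplate cytometry.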
ClpP mod = qHTS Assay for Activators of ClpP | ATP-dependent Clp protease proteolytic subunit (Bacillus subtilis (strain 168)), P80244 | purified B. subtilis ClpP, FRET peptide cleavage, 20 min | Potency, µM (highest dose often 57.5 µM), inactives show at the top dose activity change, negative = active | 340,000 tested, 1.9% active | AID 651965, 2013; active = well fitted falling curve with a large enough effect; inconclusive = small, poorly fitted or top-dose-only effect; inactive = no such curve, though single readings can be large or run the other way; also: potency is read from the fitted curve at half-maximal effect; the source files actives as falling curves though it sought activators and does not explain the sign; nearly all actives have a fitted effect of over 65% in size
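Buffer: 100 mM Tris/HCl pH8, 100 mM KCl, 0.05% low protease BSA, 2.5% glycerol, 0.01% Tween-20. ClpP 10 microg/mL final; 20 min RT; delta FRET normalized to ADEP and DMSO controls.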
CXXC DNA block = inhibitors of human MLL CXXC domain-DNA interaction | Q03164 | MLL-CXXC / FITC-HOXA9 DNA fluorescence polarization | Potency, µM (highest dose often 115 µM), for inactives: at the top dose activity change, negative = inhibition, usual class: inhibitors | 290,000 tested, 0.037% active; active = well fitted inhibition curve with a large enough effect in the polarisation, with a control signal flat, not every such curve was filed as active; inconclusive = small, poorly fitted or top-dose-only effect, or effect the other way, or a change in a side signal; inactive = no such curve, though single readings can be large or run the other way; the % refers to the polarisation; also: potency is read from the fitted curve at half-maximal effect
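Fluorescence polarization: 7 uM MLL-CXXC (stock) preincubated 5 min with compounds, then 50 nM fluorescein-HOX-A9 DNA (stock) added; 30 min ambient. Buffer 50 mM Tris-HCl pH 7.5, 50 mM NaCl, 1 mM DTT, 0.05% BSA.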
Menin MLL FP TR = inhibitors of human menin-MLL interaction, mutant MLL peptide; O00255; Menin + Texas Red MLL mutant peptide, fluorescence polarization; Potency, µM (titrated, usually from 61.6 µM), for inactives: at the highest dose FP activity change, negative = inhibition, most hits filed as inhibitors; 270,000 tested, 0.23% active; active = well fitted inhibition curve with a large enough effect in the polarisation, with a control signal flat, not every such curve was filed as active; inconclusive = small, poorly fitted or top-dose-only effect, or effect the other way, or a change in a side signal; inactive = no such curve, though single readings can be large or run the other way; the % refers to the polarisation; also: potency is read from the fitted curve at half-maximal effect; % of control where 0% means no effect
Target sequence (O00255 whole entry, looked up): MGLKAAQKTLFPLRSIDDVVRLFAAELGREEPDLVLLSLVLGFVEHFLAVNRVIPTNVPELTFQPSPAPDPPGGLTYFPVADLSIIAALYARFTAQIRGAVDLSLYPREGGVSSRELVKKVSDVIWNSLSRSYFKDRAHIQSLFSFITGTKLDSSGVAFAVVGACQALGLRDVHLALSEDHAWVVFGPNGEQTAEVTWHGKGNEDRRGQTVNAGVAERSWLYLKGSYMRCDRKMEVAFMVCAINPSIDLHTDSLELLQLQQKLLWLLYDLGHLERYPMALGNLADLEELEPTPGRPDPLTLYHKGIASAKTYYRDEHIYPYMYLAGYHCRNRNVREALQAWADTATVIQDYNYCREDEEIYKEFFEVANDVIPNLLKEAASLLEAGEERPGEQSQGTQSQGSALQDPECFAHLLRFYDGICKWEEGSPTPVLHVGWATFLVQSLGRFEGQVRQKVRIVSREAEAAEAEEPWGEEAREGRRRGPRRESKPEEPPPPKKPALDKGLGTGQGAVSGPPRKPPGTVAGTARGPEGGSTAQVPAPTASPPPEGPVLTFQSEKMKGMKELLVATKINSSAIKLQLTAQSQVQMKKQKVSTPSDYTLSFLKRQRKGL
Menin MLL FP FL = menin-MLL binding inhibition, fluorescein peptide | 290,000 tested, under 10 active | FP activity change, % at 61.4 µM | Fluorescence polarization, fluorescein-MLL peptide displacement from menin; active = well fitted curve in the direction sought with a large enough effect in the polarisation, not every such curve was filed as active; inconclusive = small, poorly fitted or top-dose-only effect, or effect the other way, or a change in a side signal; inactive = no such curve, though single readings can be large or run the other way; the % refers to the polarisation; also: % of control where 0% means no effect
Epigenetic reg = derepresses silenced GFP reporter in murine cells. murine LDR cells, GFP reporter derepression, 30 h. Potency, µM (series often up to 53.9 µM), without a hit: at the highest dose GFP activation, most hits filed as activators. 280,000 tested, 0.2% active. AID 1865; active = well fitted activation curve with a large enough effect; inconclusive = small, poorly fitted or top-dose-only effect; also: potency is read from the fitted curve at half-maximal effect; % of control where 0% means no effect; nearly all actives have a fitted effect of over 60% in size
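In this reporter-derepression format, murine cells bearing a silenced integrated CMV-GFP locus incubate with test compound (30 h, 37 C), then are washed and imaged; fluorescent objects of 20–120 um count as induced cells.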
Numbers without * were called inactive; ? = inconclusive; . = no result shown; [ ] = remark or other dose.

SMILES | PINK1 expr mod | ClpP mod | CXXC DNA block | Menin MLL FP TR | Menin MLL FP FL | Epigenetic reg
Cc1c(C(=O)NCC2(N3CCOCC3)CCCCCC2)cnn1-c1nccc(-c2ccccc2F)n1 | -0.8% | . | . | . | . | .
COc1ccc(C2C3=C(CCCC3=O)Nc3n[nH]c(C)c32)cc1OC (configuration not stated) | -0.8% | . | -1.1% | . | -1.8 | -1.9%
CCOc1ccc2oc(-c3ccccc3)c(C(=O)N3CCN(CCO)CC3)c2c1 | -3.0% | 14.1µM* | -1.3% | 3.6% | 5.7 | 0.0%
COC(=O)C1CCN(c2nc(CN(C)C3CCOC3)nc3cc(OC)c(OC)cc23)CC1 (configuration not stated) | 2.4% | . | . | . | . | .
CCCN(CC(=O)Nc1ccc(F)c(F)c1F)C(=O)c1cc([N+](=O)[O-])ccc1N1CCOCC1 | 1.3% | 22.4µM* | . | . | . | .
O=c1c2c3nc4ccccc4nc3n(CC3CCCO3)c2ncn1CCc1ccccc1 (configuration not stated) | 4.4% | 4.47µM* | 22.1% | -12.5% | -3.2 | -1.0%
Cc1cc2nccc(C)c2cc1C | . | -12.1% | . | . | . | .
O=c1[nH]c(=O)n(-c2ccccc2)c2c1C(C(F)(F)F)(C(F)(F)F)N=C(CCC1CCCCC1)N2 | 16.1% | -4.4% | 9.9% | -8.4% | 5.6 | -3.0%
Cc1ccc(-c2c(C(=O)N/N=C/c3ccc(OC(C)C)cc3)nnn2-c2nonc2N)cc1 | 0.9% | 28.2µM* | 2.5% | . | . | .
Cc1ccsc1C(=O)N(Cc1cc2ccc(F)cc2nc1N1CCC(O)CC1)CC1CCCO1 (configuration not stated) | -0.6% | . | . | . | . | .
O=[N+]([O-])c1ccc(NS(=O)(=O)c2ccc(Cl)c(Cl)c2)cc1 | 15.8µM* | 1.0% | . | . | . | .
Cc1[nH]nc2c1C(c1ccc(F)cc1)C1=C(CC(C)(C)CC1=O)N2 (configuration not stated) | 3.0% | 25.1µM* | 6.8% | 19.8% | 2.8 | 0.9%
Cc1c(C(=O)NCCc2cccnc2)cnn1-c1ncc2c(n1)-c1ccccc1CC2 | 0.8% | . | . | . | . | .
COc1ccc(NS(=O)(=O)c2ccc3oc(SC(C)C(N)=O)nc3c2)cc1 (configuration not stated) | -3.1% | 31.6µM* | 7.7% | . | . | .
CCC(C)C(N)C(=O)NC(CC(N)=O)C(=O)NC(CC(C)C)C(=O)NC(CCCCN)C(=O)NC(C)C(=O)NC(CC(C)C)C(=O)NC(C)C(=O)NC(C)C(=O)NC(CC(C)C)C(=O)NC(C)C(=O)NC(CCCCN)C(=O)NC(CCCCN)C(=O)NC(C(=O)NC(CC(C)C)C(N)=O)C(C)CC (configuration not stated) | . | . | . | -0.4% | 4.8 | .
Cc1ccc2c(c1)[nH]c1c(=O)n(Cc3ccccn3)cnc12 | -0.5% | 31.6µM* | 0.8% | 3.8% | 1.9 | -1.2%
Cc1cccc(-c2c3c(=O)n(C)c(=O)n(C)c3cn2CCO)c1 | 1.8% | 28.2µM* | -4.5% | -1.8% | -1.3 | 1.0%
CCN(CC)c1ccc(-n2cc3c(=O)n(C)c(=O)n(C)c3c2)cc1 | -2.7% | 35.5µM* | 3.6% | 0.5% | 4.5 | 0.0%
CC(C)C(=O)Nc1ccc(-c2nc3cccnc3o2)cc1 | 0.2% | -19.9% | 12.7% | -25.6% | -0.1 | -6.3%
CCOC(=O)C1CCCN(C(=O)/C=C/c2cccc([N+](=O)[O-])c2)C1 (configuration not stated) | -1.2% | 25.1µM* | -10.1% | 12.8% | 3.3 | 3.5%
O=C(C[N+]1(CC(O)c2ccccc2)CCOCC1)c1ccccc1 (configuration not stated) | . | -1.2% | . | . | . | .
CC1(C)Cc2nc3sc4c(N(CCO)CCO)ncnc4c3cc2CO1 | -0.7% | 14.1µM* | 7.3% | -6.0% | 0.2 | -1.1%
COCCn1cc(C(=O)NCc2ccco2)c2c3ccccc3n(C)c2c1=O | 3.7% | . | 4.2% | -8.0% | 1.2 | 5.3%
O=C(CC(NS(=O)(=O)c1ccc(Cl)cc1)c1ccco1)NCc1ccco1 (configuration not stated) | -1.5% | 25.1µM* | -7.9% | -9.3% | 0.7 | -2.2%
Cc1cc(O)cc(O)c1C(=O)OC1(C)C(=O)C=C2C=C(/C=C/C(=O)O)OC=C2C1=O (configuration not stated) | . | . | . | 0.2% | ? | -1.1%
Cc1ccc(-n2nc(CO)c(C(=O)NCC(c3ccccc3)c3ccccc3)n2)cc1 | -0.3% | -10.8% | . | . | . | 4.9%
COC(=O)c1ccccc1NC(=O)NCC1CCCO1 (configuration not stated) | -2.2% | 25.1µM* | 2.3% | -20.6% | 1.4 | 0.0%
COc1cc(OC)cc(-n2c3nc4ccccc4nc3c3c(=O)n(CC4CCCO4)cnc32)c1 (configuration not stated) | -0.1% | -7.2% | -0.8% | 0.6% | 1.5 | -0.2%
COC(=O)c1ccc2nc(Nc3nc4c(F)cc(F)cc4s3)sc2c1 | ? | 31.6µM* | 10.3% | ? | 10.9 | 5.6%
Nc1cc(=O)[nH]c(SCC(=O)Nc2cc(S(=O)(=O)N3CCCCCC3)ccc2Cl)n1 | 7.7% | -3.9% | . | . | . | .

Compound activity: PubChem, National Center for Advancing Translational Sciences (NCATS)
